# According to PubChem BioAssay AID2314 (National Center for Advancing Translational Sciences (NCATS), 2010):
# Among all 300,000 compounds or so, about 37,000 (12%) were called active. The entries come from a sample that favours actives as a whole. Values without a mark were called inactive. Cut-off read from the data, not from the text of the source: active = max response mostly above about 13% (no sharp cut-off); inactive = mostly below about 14%.
# Test: Cycloheximide Counterscreen for Small Molecule Inhibitors of Shiga Toxin; note: read at 38.3 µM for the half of the compounds with a filed dose; 0% is about no effect
# Settings: cell reporter, cycloheximide protein synthesis inhibition counterscreen; stronger effect = higher value
row,SMILES,max response
1,Fc1ccccc1COc1ccccc1CNCc1ccncc1,-2.19%
2,Nc1nc(-c2sc3nc4c(cc3c2N)CCCC4)nc(N2CCOCC2)n1,17.7% (active)
3,CC(C)(C)c1ccc(OC(=O)N2CCCCC2)cc1,54.1% (active)
4,CNC(=O)N1c2ccccc2C=Cc2ccccc21,-2.75%
5,CN(CC1CCCN(CCc2cccc(C(F)(F)F)c2)C1)C(=O)c1ccc2nc[nH]c2c1 (centres undefined),7.92%
6,CC(=O)c1ccc(NC(=O)c2sc3nc4n(c(=O)c3c2C)CCCCC4)cc1,47.8% (active)
7,CS(=O)(=O)c1ccc2nc(NC(=O)C3CCCCC3)sc2c1,9.31%
8,O=C(/C=C/c1ccc(N2CCOCC2)cc1)c1ccccc1,46.4% (active)
9,CN(C)c1ccc(/C=N/Nc2cc(N3CCOCC3)nc(N3CCOCC3)n2)cc1,-1.93%
10,O=C(N/N=C/c1cc([N+](=O)[O-])ccc1O)/C(=C\c1cccs1)NC(=O)c1ccccc1,-1.19%
11,CC1CN/C(=C\C(=O)c2ccc(Br)cc2)C(=O)N1 (centres undefined),106% (active)
12,N#CC1(C#N)C(C(=O)C23CC4CC(CC(C4)C2)C3)C12CCOCC2 (centres undefined),2.45%
13,Cc1ccc(C(C(=O)NCC2CCCO2)N(C(=O)c2snc(C(N)=O)c2N)c2ccc(C(C)C)cc2)o1 (centres undefined),8.94%
14,C(=N\n1cnnc1)/c1cccnc1,0.339%
15,O=C(Nc1ccc(NC(=O)c2ccco2)c(Cl)c1)c1cccc([N+](=O)[O-])c1,5.37%
16,COc1ccc(CCNC(=O)CSc2nnc(CNC(=O)c3cccs3)o2)cc1OC,-3.82%
17,CCC1(CC)NC(=O)N(CC(=O)OCC(=O)NC(=O)c2ccccc2)C1=O,-1.66%

row,SMILES,max response
1,CCOC(=O)c1c(C)nc2c(c1C)c(=O)oc1ccccc12,14.3% (active)
2,COc1cc(SC#N)ccc1N=Cc1c(C)[nH]n(-c2ccc(C)cc2)c1=O,-1.77%
3,C=CCOc1ccccc1/C=N/NC(=O)Cc1ccccc1,9.84%
4,COc1ccc(-n2nc(C(=O)Nc3cc(OC)c(OC)c(OC)c3)c3ccccc3c2=O)c(OC)c1,7.65%
5,CC1C(=O)Nc2ccc(S(=O)(=O)N3CCN(c4ccccc4F)CC3)cc2NC1=O (centres undefined),-4.25%
6,CCOC(=O)c1c(CC(C)C)csc1/N=C/C1=C(O)CCCC1=O,-1.4%
7,CN(C)/C=C/C(=O)c1ccccc1F,5.51%
8,CC(=O)c1cccc(NC(=S)N2CCCC2)c1,0.199%
9,CC1CN(C(=O)CCC(=O)NCCCN2CCC(Cc3ccccc3)CC2)c2cc(Cl)ccc2O1 (centres undefined),-3.45%
10,CC1CCN(S(=O)(=O)c2ccc3c(ccn3CC(=O)O)c2)CC1,-6.07%
11,COC(=O)[C@@H](NC(=O)NCc1cccc(OC)c1)C(C)C,-2.02%
12,COc1cc(/C=C(\C#N)c2nc3c(s2)CC(C)CC3)ccc1O (centres undefined),26.5% (active)
13,CCOc1cc(C(=S)N2CCOCC2)ccc1OS(=O)(=O)c1ccc(Br)cc1,-1.79%
14,Cc1ccccc1CCNC(=O)C1CCC(=O)N(Cc2ccc(Cl)cc2)C1 (centres undefined),6.9%
15,O=C(Nc1ccccc1F)c1ccccc1-c1ccccc1,-1.34%
16,COc1ccc(OCc2cc(C(=O)NCC3(C)COC3)no2)c(Cl)c1,40.1% (active)
17,COc1ccc(-c2c(C(C)=O)c(C)nc3sc4c(=O)n(-c5ccc(C)cc5)nnc4c23)cc1,-1.79%
